From PubChem BioAssay (NCI)
About 79,000 compounds went through this panel and 15% of them were active in at least one assay; those are over-represented in the sample as a whole. Values without a mark were called inactive. Active and inactive are the calls of the source. Cut-off read from the data, not from the text of the source: active = growth inhibition above about 70%; inactive = the rest.

Legend:
[1] = NCI Yeast Anticancer Drug Screen. Data for the rad50 strain (AID 155);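 note: 0% = growth of vehicle-only cultures of the same strain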; settings: S. cerevisiae rad50 strain growth inhibition; at 50.0 µM; hits give high values
Outline: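 Genetically altered yeast (DNA repair pathway); compound treatment; growth inhibition vs vehicle ctrl.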

[2] = NCI Yeast Anticancer Drug Screen. Data for the mec2-1 strain (AID 157); settings: S. cerevisiae mec2-1 strain, at 50.0 µM, hits give high values
Outline: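 Strain: mec2-1 (DNA repair/cell cycle alteration). Compound exposure, then growth measured; inhibition expressed relative to vehicle.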

[3] = NCI Yeast Anticancer Drug Screen. Data for the sgs1 mgt1 strain (AID 161);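 note: 0% = growth of cultures given vehicle only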; settings: S. cerevisiae sgs1 mgt1 strain, at 50.0 µM, hits give high values
Outline: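 Genetically altered yeast, compound exposure, growth inhibition relative to vehicle.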

[4] = NCI Yeast Anticancer Drug Screen. Data for the cln2 rad14 strain (AID 165);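 note: 0% = growth equal to vehicle treated cultures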; settings: S. cerevisiae cln2 rad14 strain, at 50.0 µM, hits give high values
Outline: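 Compounds are applied to the cln2 rad14 yeast strain, and growth is then compared with that of vehicle-treated cultures to give inhibition.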

[5] = NCI Yeast Anticancer Drug Screen. Data for the bub3 strain (AID 167); settings: S. cerevisiae bub3 mutant strain, at 50.0 µM, hits give high values
Outline: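 Yeast carrying a defined mutation is treated with each compound, and growth is compared with that of vehicle-exposed cells to give inhibition.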

[6] = NCI Yeast Anticancer Drug Screen. Data for the mlh1 rad18 strain (AID 175); settings: S. cerevisiae mlh1 rad18 strain growth inhibition; at 50.0 µM; hits give high values
Outline: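 Read-out is yeast growth inhibition, calculated against vehicle-only controls. The compound was applied to a strain engineered with DNA damage repair alterations.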

O=C1C(=C(C(F)(F)Cl)C(F)(F)Cl)C2CCC1C2 (stereo unspecified)
growth inhibition [1]: 12% | growth inhibition [2]: -3.35% | growth inhibition [3]: 14.3% | growth inhibition [4]: 14.6% | growth inhibition [5]: 21.2% | growth inhibition [6]: 7.7%

[Cu+2].[Cu+2].c1ccc2c(c1)-c1nc-2nc2[n-]c(nc3nc(nc4[n-]c(n1)c1ccccc41)-c1ccccc1-3)c1cc3c4nc5nc(nc6[n-]c(nc7nc(nc([n-]4)c3cc21)-c1ccccc1-7)c1ccccc61)-c1ccccc1-5
growth inhibition [1]: -1.75% | growth inhibition [2]: -9.45% | growth inhibition [3]: 11.1% | growth inhibition [4]: -40.3% | growth inhibition [5]: -11.1% | growth inhibition [6]: 11.3%

CCOC(=O)/C=C\C(=O)OCC
growth inhibition [1]: 29.7% | growth inhibition [2]: 2.55% | growth inhibition [3]: 9.35% | growth inhibition [4]: 10% | growth inhibition [5]: 9.95% | growth inhibition [6]: -1.1%

Cc1ccc(-c2cc(=S)n(-c3ccccc3)c3nc(=S)n(-c4ccccc4)c(N)c23)cc1
growth inhibition [1]: 14.4% | growth inhibition [2]: 24.4% | growth inhibition [3]: 18.1% | growth inhibition [4]: -12.9% | growth inhibition [5]: 23.8% | growth inhibition [6]: 25.9%

Fc1ccc(-c2cc(-c3cccs3)cc(-c3ccccc3)n2)cc1
growth inhibition [1]: 8.6% | growth inhibition [2]: -9.45% | growth inhibition [3]: 21.2% | growth inhibition [4]: 8.55% | growth inhibition [5]: 20.8% | growth inhibition [6]: 11.1%

O=c1[nH]c(Nc2ccc(Cl)c(C(F)(F)F)c2)nc2nc[nH]c12
growth inhibition [1]: 17.7% | growth inhibition [2]: 7.55% | growth inhibition [3]: -9.5% | growth inhibition [4]: 9.9% | growth inhibition [5]: 8.45% | growth inhibition [6]: 23.1%

CCCCCC1CCC(O)CC1 (stereo unspecified)
growth inhibition [1]: 16.1% | growth inhibition [2]: 6.55% | growth inhibition [3]: 21.1% | growth inhibition [4]: -61.4% | growth inhibition [5]: 4.2% | growth inhibition [6]: -7.55%

Cc1ccc(OCc2cccc(Cl)c2)cc1
growth inhibition [1]: 17.8% | growth inhibition [2]: -10.4% | growth inhibition [3]: 2.5% | growth inhibition [4]: -2.9% | growth inhibition [5]: -42.1% | growth inhibition [6]: -11.3%

CN1CC=C(C#CC(C)(C)O)CC1
growth inhibition [1]: -13% | growth inhibition [2]: -17.4% | growth inhibition [3]: -0.65% | growth inhibition [4]: 4.7% | growth inhibition [5]: -5.9% | growth inhibition [6]: -25.3%

Cc1ccc(C(=O)Nc2ccc(CP(=O)(O)O)cc2CP(=O)(O)O)cc1NC(=O)c1cccc(N)c1
growth inhibition [1]: -7.3% | growth inhibition [2]: -1.95% | growth inhibition [3]: 4.4% | growth inhibition [4]: 0.4% | growth inhibition [5]: 0.8% | growth inhibition [6]: -1.25%

O=P1(c2ccccc2)c2ccccc2CCc2ccccc21
growth inhibition [1]: 18% | growth inhibition [2]: 2.75% | growth inhibition [3]: 21.8% | growth inhibition [4]: 22.1% | growth inhibition [5]: 2.25% | growth inhibition [6]: 8.35%

Cc1ccccc1NC(=O)CN1CCCC(C)C1 (stereo unspecified)
growth inhibition [1]: 10.7% | growth inhibition [2]: -34.8% | growth inhibition [3]: 0.9% | growth inhibition [4]: 11.3% | growth inhibition [5]: -16.2% | growth inhibition [6]: 5.45%

CC(=O)OC(Cc1ccc2ccccc2n1)(C(F)(F)F)C(F)(F)F
growth inhibition [1]: -17.6% | growth inhibition [2]: -16.1% | growth inhibition [3]: -8.05% | growth inhibition [4]: 6.2% | growth inhibition [5]: 5.5% | growth inhibition [6]: -24.5%

COC(=O)CCC1(CCC(=O)OC)CCCCCCC(CCC(=O)OC)(CCC(=O)OC)C(=O)C1=O
growth inhibition [1]: -11.6% | growth inhibition [2]: -0.5% | growth inhibition [3]: -1.25% | growth inhibition [4]: -2.45% | growth inhibition [5]: 5.25% | growth inhibition [6]: 19.8%

CCC1CN2CCc3cc(OC)c(OC)cc3C2CC1C#N (stereo unspecified)
growth inhibition [1]: 15.4% | growth inhibition [2]: 9.2% | growth inhibition [3]: 23.8% | growth inhibition [4]: 21.1% | growth inhibition [5]: 12.1% | growth inhibition [6]: 23.1%

S=C1SCN(c2ccc3c(c2)OCO3)CN1c1ccc2c(c1)OCO2
growth inhibition [1]: -24.4% | growth inhibition [2]: -33.9% | growth inhibition [3]: 20.9% | growth inhibition [4]: -0.6% | growth inhibition [5]: -1.05% | growth inhibition [6]: -20.1%

Cc1ccc2[nH]c(=O)[nH]c2c1
growth inhibition [1]: -13.6% | growth inhibition [2]: -6.2% | growth inhibition [3]: -0.25% | growth inhibition [4]: -5.3% | growth inhibition [5]: 2.15% | growth inhibition [6]: -22.4%

C/C=C/C(=O)OC/C=C(\C)CCC=C(C)C
growth inhibition [1]: -26.4% | growth inhibition [2]: -44.9% | growth inhibition [3]: -6.7% | growth inhibition [4]: -4.3% | growth inhibition [5]: -39.7% | growth inhibition [6]: -16.7%

O=C1/C(=C/c2ccc(F)cc2)CC/C1=C\c1ccc(F)cc1
growth inhibition [1]: -10.5% | growth inhibition [2]: -12.1% | growth inhibition [3]: -2.85% | growth inhibition [4]: -2.55% | growth inhibition [5]: -13.8% | growth inhibition [6]: -9.3%

O=C(ONC1CCC(CC2CCCCC2)CC1)c1ccccc1 (stereo unspecified)
growth inhibition [1]: 98.5% (active) | growth inhibition [2]: 98.8% (active) | growth inhibition [3]: 99% (active) | growth inhibition [4]: 96.8% (active) | growth inhibition [5]: 98.2% (active) | growth inhibition [6]: 98.5% (active)

N#C/C(=C\c1ccccc1)C(NO)Nc1ccccc1 (stereo unspecified)
growth inhibition [1]: -31.1% | growth inhibition [2]: -10.2% | growth inhibition [3]: -1.4% | growth inhibition [4]: 0.05% | growth inhibition [5]: 6.65% | growth inhibition [6]: -14.8%

O=c1c(Cl)c(Cl)cnn1-c1ccc([N+](=O)[O-])cc1[N+](=O)[O-]
growth inhibition [1]: 5.7% | growth inhibition [2]: 6.7% | growth inhibition [3]: 3.05% | growth inhibition [4]: -4.25% | growth inhibition [5]: -0.65% | growth inhibition [6]: 5.75%

CC(O)c1cc2c(s1)C(=O)c1scc(C(C)O)c1C2=O (stereo unspecified)
growth inhibition [1]: 89.8% (active) | growth inhibition [2]: 93.1% (active) | growth inhibition [3]: 92% (active) | growth inhibition [4]: 90.8% (active) | growth inhibition [5]: 91.4% (active) | growth inhibition [6]: 90.8% (active)

O=C(O)CCC1(c2ccccc2)NC(=O)NC1=O (stereo unspecified)
growth inhibition [1]: -39.1% | growth inhibition [2]: -2.85% | growth inhibition [3]: -18.4% | growth inhibition [4]: -37% | growth inhibition [5]: -1.1% | growth inhibition [6]: -6.75%

COC(=O)C1=NC(=O)C(C#N)=C(C(=O)OC)C1(C(=O)c1ccc(OC)cc1)c1ccc(OC)cc1 (stereo unspecified)
growth inhibition [1]: -39.9% | growth inhibition [2]: 3.7% | growth inhibition [3]: -9.15% | growth inhibition [4]: 13.8% | growth inhibition [5]: 11.9% | growth inhibition [6]: -12.1%

CCOC(=O)C1/C(=N\N=C2\c3c(nnp3N(CCOS(C)(=O)=O)CCOS(C)(=O)=O)C(C(=O)OCC)C(c3ccc(OC(C)=O)cc3)C2C(=O)OCC)c2c(nnp2N(CCOS(C)(=O)=O)CCOS(C)(=O)=O)C(C(=O)OCC)C1c1ccc(OC(C)=O)cc1 (stereo unspecified)
growth inhibition [1]: 6.75% | growth inhibition [2]: -0.05% | growth inhibition [3]: -3.85% | growth inhibition [4]: 4.25% | growth inhibition [5]: 10.3% | growth inhibition [6]: -4.5%

Cc1[nH]n(-c2nc(-c3ccccc3)cc(=O)[nH]2)c(=O)c1CCO
growth inhibition [1]: -11.8% | growth inhibition [2]: -31.5% | growth inhibition [3]: -25.9% | growth inhibition [4]: 10.8% | growth inhibition [5]: -7.1% | growth inhibition [6]: -13.2%

COC1CCC(OC)(C(=O)NN)O1 (stereo unspecified)
growth inhibition [1]: -22.9% | growth inhibition [2]: -53.1% | growth inhibition [3]: -9.45% | growth inhibition [4]: 4.3% | growth inhibition [5]: -57.2% | growth inhibition [6]: -0.6%

S=C(Nc1ccccc1)c1ccccc1
growth inhibition [1]: -23.2% | growth inhibition [2]: -16.5% | growth inhibition [3]: -5.25% | growth inhibition [4]: -29.3% | growth inhibition [5]: -5.1% | growth inhibition [6]: 16.1%

CC(C)C(C(=O)O)N(CC1(O)OCC(O)C(O)C1O)N=O (stereo unspecified)
growth inhibition [1]: -0.2% | growth inhibition [2]: -18.4% | growth inhibition [3]: -2.85% | growth inhibition [4]: 0.1% | growth inhibition [5]: -11.1% | growth inhibition [6]: -12.9%

COC(=O)C(Cc1ccc2c(c1)OCO2)(NC(=O)c1ccccc1)P(=O)(OC)OC (stereo unspecified)
growth inhibition [1]: -30.5% | growth inhibition [2]: 1.05% | growth inhibition [3]: -8.6% | growth inhibition [4]: 16.8% | growth inhibition [5]: -25.1% | growth inhibition [6]: -32.5%

CC12CC3C(CC1O2)C3(C)C (stereo unspecified)
growth inhibition [1]: -30.2% | growth inhibition [2]: -19.6% | growth inhibition [3]: -32.8% | growth inhibition [4]: 2.5% | growth inhibition [5]: 1.35% | growth inhibition [6]: -43.2%

CC(C)CNC(=S)N/N=C/c1ccc(N)cc1
growth inhibition [1]: 31.6% | growth inhibition [2]: 13.7% | growth inhibition [3]: 3% | growth inhibition [4]: 27.8% | growth inhibition [5]: 6% | growth inhibition [6]: -1.1%

CCCCOc1ccc(Br)cc1
growth inhibition [1]: 12.3% | growth inhibition [2]: 5.4% | growth inhibition [3]: 7.6% | growth inhibition [4]: 8.1% | growth inhibition [5]: 3.1% | growth inhibition [6]: -15.1%

CC(Cc1ccccc1)NC(=O)C1CC2CCCCN2C1C (stereo unspecified)
growth inhibition [1]: 4.95% | growth inhibition [2]: 20.4% | growth inhibition [3]: 57.2% | growth inhibition [4]: 45.9% | growth inhibition [5]: 45.5% | growth inhibition [6]: 48.6%

c1ccc(CNC(c2ccccc2)C(NCc2ccccc2)c2ccccc2)cc1 (stereo unspecified)
growth inhibition [1]: -7.35% | growth inhibition [2]: -0.75% | growth inhibition [3]: -14.3% | growth inhibition [4]: -38.4% | growth inhibition [5]: 6.15% | growth inhibition [6]: 10.2%

COc1cccc2c(C(=O)O)cc(-c3ccc(Cl)cc3)nc12
growth inhibition [1]: 7.85% | growth inhibition [2]: 0.75% | growth inhibition [3]: 19.1% | growth inhibition [4]: 15.2% | growth inhibition [5]: 6.9% | growth inhibition [6]: 15.9%

CN(C)CC1CCCC(CN(C)C)C1OC(=O)c1ccccc1 (stereo unspecified)
growth inhibition [1]: 23% | growth inhibition [2]: -5.15% | growth inhibition [3]: 9.25% | growth inhibition [4]: -37.5% | growth inhibition [5]: 14.4% | growth inhibition [6]: 50.9%

C=CCCNC(=S)S
growth inhibition [1]: -1.15% | growth inhibition [2]: 11.7% | growth inhibition [3]: 6.1% | growth inhibition [4]: -2.9% | growth inhibition [5]: 4% | growth inhibition [6]: -3.4%

CCCCCCCCCCCCCCCC(=O)Oc1ccc(C(=S)N2CCOCC2)cc1
growth inhibition [1]: 20.8% | growth inhibition [2]: 1.25% | growth inhibition [3]: 2.4% | growth inhibition [4]: 2.9% | growth inhibition [5]: 5.05% | growth inhibition [6]: 13.9%

O=C1C=C(CCC2=CC(=O)c3ccccc3C2=O)C(=O)c2ccccc21
growth inhibition [1]: 4.65% | growth inhibition [2]: -23.5% | growth inhibition [3]: -26.9% | growth inhibition [4]: -10.9% | growth inhibition [5]: -26.5% | growth inhibition [6]: -28.6%
